Screens as filed in PubChem.
Shiga toxin inh: Shiga toxin inhibition | Vero cells, Shiga toxin protein synthesis inhibition reporter | inhibition, % at 38.7 µM | 290,000 tested, 9.2% active | AID 2315; in the data active = inhibition mostly above about 28%, no sharp cut-off; inactive = mostly below about 43%
FMDV inh: foot and mouth disease virus antiviral activity | FMDV antiviral cell-based qHTS | Potency, µM (titrated, usually from 57.9 µM), hits mostly inhibitors | 410,000 tested, 1.2% active | AID 1159524; calls by dose curve; tested in HEK293T cells; note: read-out not given here; nearly all actives have a fitted effect of over 45% in size
Sm TGR inh: blocks Schistosoma mansoni thioredoxin glutathione reductase; purified TGR, DTNB reduction, TNB absorbance 405 nm; 360,000 tested, 3% active; Potency, µM (top dose mostly 114 µM), hits mostly inhibitors; Q962Y6; AID 485364; active = well fitted inhibition curve with a large enough effect; inconclusive = small, poorly fitted or top-dose-only effect; inactive = no such curve, though single readings can be large or run the other way; note: nearly all actives have a fitted effect of over 60% in size
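TGR 20 nM + NADPH 100 uM (dispensed conc.), cpd preinc 15 min RT; start with NADPH (500 uM addition) then DTNB (15 mM addition). Kinetic TNB absorbance, 405 nm filter. Four-parameter Hill fit across titration.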
CHX counter: counter-screen hit for Shiga toxin inhibitors, cycloheximide | cell reporter, cycloheximide protein synthesis inhibition counterscreen | max response, % | 300,000 tested, 12% active | AID 2314; in the data active = max response mostly above about 13%, no sharp cut-off; inactive = mostly below about 14%; note: read at 38.3 µM for the half of the compounds with a filed dose
Large screens that a line does not name were inactive. Rows were chosen to be rich in hits. Some 12% of all compounds tested hit in one or more screens of this group.

COc1ccc(C)cc1NC(=O)NC1CCCc2ccccc21 (centres undefined)	none
CC1Sc2ccc(S(=O)(=O)N(C)Cc3ccccc3)cc2NC1=O (centres undefined)	FMDV inh 28.2µM
Cc1ccc(-c2[nH]ncc2C(=O)c2cccc(F)c2)c(O)c1	CHX counter 8.5
CC(=O)N1N=C(c2ccco2)CC1c1cccs1 (centres undefined)	Sm TGR inh 44.7µM (no result: FMDV inh)
S=C(Nc1ccc(Br)cc1)N1CCCC1	CHX counter 27
O=C1CCC/C1=C/Nc1cccc(F)c1	Shiga toxin inh 52.8, Sm TGR inh inconclusive, CHX counter 16.3
COc1ccc(C(=O)C2CCCN(Cc3ccon3)C2)cc1OC (centres undefined)	CHX counter 57.4
CCOC(=O)c1ccccc1NC(=O)c1cccs1	none
Fc1ccc(/C=N/Nc2nnnn2-c2ccccc2)cc1	none (no result: Sm TGR inh)
Cc1cccc(-c2nn3c(=O)cc(CN4CCN(S(=O)(=O)c5ccc(Cl)cc5)CC4)nc3s2)c1	none (no result: Shiga toxin inh, CHX counter)
Cc1ccc(OCC(=O)Nc2nnc(C3CCCO3)s2)c(Br)c1 (centres undefined)	Shiga toxin inh 70
CC(=O)c1ccc(NC(=S)N2CCCC2)cc1	CHX counter 18
Cc1sc(NC(=O)c2ccc(F)cc2)c(CN2CCCCCC2)c1C	Shiga toxin inh 175, CHX counter 43
COc1cccc(N2CCN(C3C4CC5CC(C4)CC3C5)CC2)c1 (centres undefined)	CHX counter 22
COc1ccc(OC)c([C@@H]2Nc3ccc(C(=O)O)cc3[C@@H]3C=CC[C@@H]32)c1	Sm TGR inh inconclusive (no result: Shiga toxin inh, CHX counter)
C=CC(C1=CC(=O)C(OC)=CC1=O)c1ccccc1 (centres undefined)	none (no result: Shiga toxin inh, Sm TGR inh, CHX counter)
S=C(c1ccc(N2CCCC2)cc1)N1CCCCC1	Shiga toxin inh 112, CHX counter 52
S=C(Nc1ccccc1)N1CCN(C(=S)c2ccccc2)CC1	Shiga toxin inh 71, CHX counter 44
COCCCNC(=O)c1c(NC(=O)Cc2coc3cc(C)cc(C)c23)sc2c1CCCC2	none (no result: Shiga toxin inh, CHX counter)
Cc1ccc(CNC(=O)CSc2ccc(-c3ccco3)nn2)cc1	Sm TGR inh inconclusive
CCCc1cc(C(=O)NCc2cccs2)no1	CHX counter 35
Cc1ccc(C2=NN(C(=O)CCl)C(c3cccs3)C2)o1 (centres undefined)	FMDV inh 14.1µM, Sm TGR inh 3.16µM, CHX counter 23.3
O=C(Nc1ccc(F)cc1)N(CCCN1CCOCC1)Cc1cc2cc3c(cc2[nH]c1=O)OCCO3	CHX counter 37
O=C(CCO)c1ccc(O)cc1	Sm TGR inh 18µM
Cc1cc(C)nc(N/N=C/C(Cl)=C/c2ccccc2)n1	Shiga toxin inh 49.7, CHX counter 29.8
c1cc2c(cc1OCCNC1CCCC1)CCC2	none (no result: FMDV inh)
O=C(c1ccc([N+](=O)[O-])cc1)N1CCN(c2ccc(Nc3ccccc3)nn2)CC1	none (no result: Shiga toxin inh, CHX counter)
COc1ccc(CCNc2ncnc3sc(C)cc23)cc1OC	FMDV inh 32µM
O=C(Nc1sc2c(c1CN1CCOCC1)CCC2)c1ccc(F)cc1	none
COc1cc(CN2CCCC(C(=O)c3sccc3C)C2)cc(Cl)c1O (centres undefined)	Sm TGR inh inconclusive
CCCCn1c(N)c(N(CC(C)C)C(=O)c2cc(-c3ccco3)nc3ccccc23)c(=O)[nH]c1=O	Sm TGR inh 22µM (no result: Shiga toxin inh, CHX counter)
COc1ccc(-n2nc(C(=O)NCC(=O)N3CC(C)CC(C)C3)c3ccccc3c2=O)cc1OC (centres undefined)	none
Cc1nc2nc(SCC(=O)c3cccc([N+](=O)[O-])c3)[nH]c2cc1Br	Shiga toxin inh 29.8, CHX counter 31.4
O=C(/C=C/Nc1ccc(F)cc1F)c1ccc(Br)cc1	none (no result: Shiga toxin inh, Sm TGR inh, CHX counter)
COc1ccccc1NC(=O)Cc1c(C(=O)O)[nH]c2ccc(Cl)cc12	none (no result: Shiga toxin inh, CHX counter)
O=C(Nc1nc(=O)n(C(=O)C2CC2)s1)c1ccccc1	CHX counter 26.8
COc1ccc(CNC(=O)[C@H](Cc2c[nH]c3ccccc23)NC(=O)[C@@H]2Cc3ccccc3CN2)cc1	none
Cc1cccc(CNC(=O)c2cnn(-c3ncc(C)c(-c4cccs4)n3)c2C2CC2)n1	none (no result: Shiga toxin inh, Sm TGR inh, CHX counter)
CC(C)Cn1c(=O)c2sccc2n2c(CCCC(=O)NC3CCCCC3)nnc12	none (no result: Shiga toxin inh, CHX counter)
CCC(=O)Nc1cccc(-c2nc3ccc(C)cc3o2)c1	Shiga toxin inh 125, CHX counter 52
C/C(=N\Nc1ccc(Cl)cc1)c1ccncc1	CHX counter 21.1
CCCc1cc(C(=O)NCc2ccco2)no1	Shiga toxin inh 72, Sm TGR inh inconclusive, CHX counter 15
CN1CCN(CC(=O)Nc2nc3c(s2)CCCC3)CC1	none
CN(C)c1cccc(C(=O)OCC(=O)Nc2nccs2)c1	Shiga toxin inh 101, CHX counter 30
C[C@@H]1CN(Cc2ccc3c(c2)CN(C(=O)CCc2nc4ccc(F)cc4[nH]2)CCO3)C[C@H](C)O1	none (no result: Shiga toxin inh, Sm TGR inh, CHX counter)
CN(Cc1cccc(-c2cccnc2)c1)C(=O)Oc1ccc([N+](=O)[O-])cc1	FMDV inh 35µM (no result: Shiga toxin inh, Sm TGR inh, CHX counter)
Cc1ccc(OCC(=O)Nc2c(C(=O)c3ccc(Cl)cc3)oc3ccccc23)cc1C	none (no result: Shiga toxin inh, CHX counter)
COc1cccc(OC)c1C(=O)NNC(=O)c1cccc(COc2ccc3c(c2)CCC3)c1	Shiga toxin inh 184, CHX counter 65
COc1ccccc1NS(=O)(=O)c1ccc2c(c1)NC(=O)C(C)S2 (centres undefined)	CHX counter 23.1
Cc1cc(C)nc(N/N=C/c2ccccc2)n1	none
COC(=O)c1cc(C(=O)Nc2nc3ccccc3[nH]2)cc([N+](=O)[O-])c1	Shiga toxin inh 48.5
Cc1cc(CNC(=O)C2CCC(=O)N(Cc3cccc(C(F)(F)F)c3)C2)no1 (centres undefined)	none
Cc1ccc(N/C=C/C(=O)c2cccs2)cc1	none
COc1ccccc1NC(=O)c1ccc2nc(C)c(C)nc2c1	none
O=C(Nc1nc2ccccc2[nH]1)c1ccc([N+](=O)[O-])cc1	Shiga toxin inh 91.6, CHX counter 28.2
CN(C)C(=O)Oc1ccc([N+](=O)[O-])cc1	none
O=C(Cn1cc(S(=O)(=O)Cc2ccccc2F)c2ccccc21)NCc1ccccc1Cl	none (no result: Shiga toxin inh, CHX counter)
Cc1ccc(C)c(N2CN(Cc3cccnc3)CNC2=S)c1	none
COc1ccccc1-c1noc(CSc2nnc(Cc3ccccc3)n2-c2ccc(C)c(C)c2)n1	none (no result: Shiga toxin inh, CHX counter)
S=C(Nc1ccc(Cl)cc1)N1CCCCC1	CHX counter 13
CCC(=O)C1CCCN(C(=O)CCc2nnc(C3(c4ccc(Cl)cc4)CCC3)o2)C1 (centres undefined)	Shiga toxin inh 80, CHX counter 57
CC(=O)c1ccc(NC(=S)N2CCC(Cc3ccccc3)CC2)cc1	CHX counter 17
Cc1cc(Cn2nnnc2-c2ccncc2)cc(C)c1O	Sm TGR inh 2.51µM
C[C@]12CCC(=O)C=C1CCC1C3CC[C@](O)(C(=O)CO)[C@@]3(C)CC3OC312 (some centres undefined)	none (no result: Shiga toxin inh, Sm TGR inh, CHX counter)
CN(C)c1cccc(C(=O)NNC(=O)CSc2ccccc2)c1	CHX counter 13
CC(C)c1ccc(NC(=O)[C@H](Cc2c[nH]c3ccccc23)NC(=O)[C@@H]2Cc3ccccc3CN2)cc1	CHX counter 24
